This passage reports growth results from PubChem BioAssay (NCI).

The panel holds about 83,000 compounds, 20% with a hit somewhere; the sample as a whole holds those more often.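 Compound tested at a single concentration for 48 hours in 96-well plates; a percent growth value below 10 was scored as active.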 Active and inactive are the calls of the source.

This assay has as its system HS 578T breast. Nature of the assay: NCI-60 one-dose screen, 48 h (100 = growth as untreated, 0 = no growth, -100 = all killed). Particulars: 10 µM unless noted.
On to `O=S(=O)(NCCNc1nccc(-n2cnc3ccccc32)n1)c1ccc(Br)cc1`, for which the growth was 85.7% (inactive). As for `NS(=O)(=O)c1ccc(Nc2nc(N/N=C/c3ccccn3)nc(Nc3ccccc3)n2)cc1`, the figure is -18.8% (active); as for `NC(N)=Nc1ccc(Oc2cccc(Nc3ccc(Br)c(C(F)(F)F)c3)c2)cc1`, 9.28% (active). The figure for `O=c1[nH]c2ccccc2cc1CSc1ccccc1Nc1nccc(-c2ccc(Cl)cc2)n1` is 88.6% (inactive); for `COc1ccccc1C(=O)Nc1cccc2c1C(=O)C(=O)C=C2` it is 102% (inactive). On to `CCO/C=N/C1=C(C#N)C(c2ccc(F)cc2)c2sc3c(C)cccc3c2O1` (centres undefined), for which the growth is 24.6% (inactive). The figure for `O=C(NNc1nc2cc(F)ccc2n2c(CN3CCCC3)ccc12)c1cnccn1` is 68.1% (inactive); for `COc1cc(-c2nn(C(C)(C)C)cc2-c2ccnc(NCCCNS(=O)(=O)c3ccccc3)n2)ccc1Cl` it is 68.3% (inactive).

For the compound `O=C(NCc1ncc[nH]1)c1ccc(-c2nc3ccc4[nH]ncc4c3c3c2CCCC3)cc1`, the growth was -12.8% (active).

Consider `O=C(NNc1nc2cc(F)ccc2n2c(CO)ccc12)c1cnccn1`, for which the growth was 68.3% (inactive). The figure for `O=[N+]([O-])c1cc(/C=N/Nc2nc(N/N=C/c3ccc(Cl)c([N+](=O)[O-])c3)nc(N3CCCCC3)n2)ccc1Cl` is 53.8% (inactive). As for `COc1c(N2CC3CCCNC3C2)c(F)cc2c(=O)c(C(=O)N/N=C/c3ccccc3)cn(C3CC3)c12` (centres undefined), the figure is 97.7% (inactive). As for `O=C(CNc1nc(-c2cccc([N+](=O)[O-])c2)cs1)Nc1cccc(Cl)c1`, the figure is 110% (inactive); as for `O=S(=O)(NCCNc1nccc(-n2cnc3ccccc32)n1)c1ccc(C(F)(F)F)cc1`, 42.9% (inactive).

Regarding `CC(C)(C)c1ccc(C(=O)Nc2sc3c(c2C(N)=O)CC/C(=N\O)C3)cc1`, the growth is 38.7% (inactive). The figure for `CC(=O)c1nnn(-c2c(C(=O)n3nc(C)cc3C)sc(=S)n2-c2ccccc2)c1C` is 113% (inactive).

With `CNC(=O)c1c(NC(=O)c2ccccc2C(F)(F)F)sc2c1CCC(=O)C2`, the growth is 40% (inactive). In the case of `O=C(NNc1nc2cc(F)c(F)cc2n2cccc12)c1cnccn1`, the growth was 75.5% (inactive).

On to `COc1cc(Nc2c(C#N)cnn3cc(-c4cnn(CC(C)(C)O)c4)cc23)ccc1Cl`, for which the growth was 61.9% (inactive). As for `CCCCCCCn1cc2c(N[C@H](C)c3ccccc3)ncnc2n1`, the figure is 91.2% (inactive). The figure for `O=C(Cn1cc(-c2ccccc2)nn1)Nc1nc(-c2ccc(Cl)cc2)cs1` is 106% (inactive); for `CCOC(=O)C(=O)CC(=O)N1C(=S)NC(=O)C1CC(C)C` (centres undefined) it is 111% (inactive). As for `O=C1Nc2ccccc2/C1=C/c1ccc(CO)n1-c1ccc(Cl)cc1`, the figure is 59% (inactive); as for `CCO/C=N/C1=C(C#N)C(c2ccc(OC)cc2)c2sc3c(CC)cccc3c2O1` (centres undefined), 18.2% (inactive). In the case of `O=C1[C@@H]2Cc3c([nH]c4ccccc34)[C@H](c3c(Cl)cccc3Cl)N2C(=O)CN1C1CCN(CC2CCCCC2)CC1`, the growth was 18.7% (inactive). The figure for `Cc1nn(-c2ccccc2)c2ncnc(N/N=C/c3cccc(O)c3)c12` is 56.9% (inactive); for `CS(=O)(=O)Nc1cc(-c2ccc3ncc(C#N)c(NCc4cccc(F)c4)c3c2)cnc1Cl` it is -24.8% (active); for `Cc1ccc(-n2cc(/C=C/C(=O)c3ccc(O)cc3)c(-c3ccc(S(C)(=O)=O)cc3)n2)cc1` it is 96.2% (inactive). As for `CC1(C)NCCC[C@]2(C)[C@H]3C/C(=N\O)C4[C@@H]5C[C@@](C)(CO)CC[C@]5(C)CC[C@@]4(C)[C@]3(C)CC[C@@H]12` (some centres undefined), the figure is 98.6% (inactive); as for `C#CCNC1CCC(c2csc(C#C)n2)=C1C` (centres undefined), 90.7% (inactive). The figure for `NS(=O)(=O)c1ccc(Nc2nc(Nc3ccccc3)nc3nnc(SCC(=O)NC4CCCCC4)n23)cc1` is 102% (inactive). As for `O=C(CNc1nc(-c2cccc([N+](=O)[O-])c2)cs1)Nc1cccc([N+](=O)[O-])c1`, the growth is -11.8% (active).

For the compound `O=C(CSc1nc2ccccc2c(=O)n1-c1ccc(Cl)cc1)N/N=C/c1ccc(N2CCCCC2)cc1`, the growth was 37.9% (inactive). As for `O=C(c1ccc(Cl)cc1)C1[C@H](c2ccc(Cl)cc2)[C@@H](c2ccccc2)NC12C(=O)Nc1ccccc12` (some centres undefined), the figure is 67.1% (inactive). The figure for `CC(=O)c1ccc(Nc2nc(SCC(C)C)nc(-c3ccc(F)cc3)c2C#N)cc1` is 122% (inactive); for `Fc1ccc(-c2cc3nc(C(Cl)Cl)nc(-c4ccc(F)cc4)n3n2)cc1` it is -1.86% (active).

`CNc1ncc2cc(-c3ccc(-c4ncccc4F)cc3Cl)c(=O)n(CC3OCC(N)CO3)c2n1` (centres undefined): the growth is 34.6% (inactive).

As for `C#C[C@]1(O)CC[C@H]2[C@@H]3CC=C4c5sc(-c6ccc7c(c6)OCO7)nc5CC[C@]4(C)[C@H]3CC[C@@]21C`, the growth is -9.35% (active). The figure for `C=CCn1c(SCC(=O)Nc2ccc(C(=O)/C=C/c3ccc(C)cc3)cc2)nnc1-c1c[nH]c2ccccc12` is 96.9% (inactive).
